# This is part of a sample that, as a whole, favours compounds with a hit. Of some 79,000 tested, about 15% had one in any assay. Unmarked numbers belong to inactive results. Calls of active or inactive are those of the source. Rule as the data show it: active = growth inhibition above about 70%; inactive = the rest.
# Assays:
# [1] = NCI Yeast Anticancer Drug Screen. Data for the rad52 strain (AID 147);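 also: 0% = growth of vehicle-treated control cultures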; details: S. cerevisiae rad52 mutant growth inhibition, stronger effect = higher value
# How it was run: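 Vehicle-treated cultures served as the reference for growth inhibition of compound-exposed yeast bearing a DNA repair mutation.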
# [2] = NCI Yeast Anticancer Drug Screen. Data for the wt1 strain (AID 149);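 also: 0% = growth of vehicle-treated wt1 cultures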; details: S. cerevisiae wt1 strain (SPY 50644) growth inhibition, stronger effect = higher value
# How it was run: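 Using yeast strain wt1, compound-induced growth inhibition was determined against vehicle-treated cultures.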
# [3] = NCI Yeast Anticancer Drug Screen. Data for the rad50EPP+ strain (AID 151);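 also: 0% = growth of vehicle-treated control cultures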; details: S. cerevisiae rad50 mutant strain, stronger effect = higher value
# How it was run: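 In this screen, rad50EPP+ yeast were exposed to compounds. Growth inhibition was scored against vehicle-treated controls.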
# [4] = NCI Yeast Anticancer Drug Screen. Data for the mgt1 strain (AID 153); details: S. cerevisiae mgt1 mutant growth inhibition, stronger effect = higher value
# How it was run: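 mgt1 strain exposed; growth vs vehicle control recorded as inhibition.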
# [5] = NCI Yeast Anticancer Drug Screen. Data for the rad50 strain (AID 155);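 also: 0% = growth of vehicle-only cultures of the same strain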; details: S. cerevisiae rad50 strain growth inhibition, stronger effect = higher value
# How it was run: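 Relative growth inhibition (compound vs vehicle) was measured in yeast with a defined repair-gene alteration.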
# [6] = NCI Yeast Anticancer Drug Screen. Data for the mec2-1 strain (AID 157); details: S. cerevisiae mec2-1 strain, stronger effect = higher value
# How it was run: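 Vehicle-treated cultures served as reference for growth inhibition of compound-exposed mec2-1 yeast.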
# [7] = NCI Yeast Anticancer Drug Screen. Data for the rad14 strain (AID 159);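 also: 0% = growth of vehicle-treated control cultures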; details: S. cerevisiae rad14 strain growth inhibition, stronger effect = higher value
# How it was run: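 Screen for anticancer potential: a yeast strain altered in DNA damage repair is grown with compound, and reduced growth is quantified against vehicle controls.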
# [8] = NCI Yeast Anticancer Drug Screen. Data for the sgs1 mgt1 strain (AID 161);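 also: 0% = growth of cultures given vehicle only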; details: S. cerevisiae sgs1 mgt1 strain, stronger effect = higher value
# How it was run: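 Test agents were incubated with a DNA-repair-mutant yeast strain. Growth was then read and compared against vehicle-treated controls.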
# [9] = NCI Yeast Anticancer Drug Screen. Data for the CLN2oe strain (AID 163);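 also: 0% = growth of vehicle-only control cultures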; details: S. cerevisiae CLN2oe strain, stronger effect = higher value
# How it was run: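 Inhibition relative to vehicle-treated yeast is reported. Cells: strain with genetic alteration in cell-cycle control, grown with compound.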
# [10] = NCI Yeast Anticancer Drug Screen. Data for the cln2 rad14 strain (AID 165);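 also: 0% = growth equal to vehicle treated cultures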; details: S. cerevisiae cln2 rad14 strain, stronger effect = higher value
# How it was run: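 Each compound was tested on cln2 rad14 yeast. Inhibition of growth was calculated against vehicle-exposed controls.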
# [11] = NCI Yeast Anticancer Drug Screen. Data for the bub3 strain (AID 167); details: S. cerevisiae bub3 mutant strain, stronger effect = higher value
# How it was run: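 Screening used yeast with an engineered genetic alteration affecting cell cycle control. Compound-exposed cultures were compared with vehicle cultures, and reduced growth was taken as inhibition.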
# [12] = NCI Yeast Anticancer Drug Screen. Data for the wt2 strain (AID 169);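 also: 0% = growth of vehicle-treated yeast cultures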; details: S. cerevisiae wt2 strain growth inhibition, stronger effect = higher value
# How it was run: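 Inhibition of yeast growth was determined after compound treatment, normalised to controls receiving only vehicle.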
# [13] = NCI Yeast Anticancer Drug Screen. Data for the mlh1 strain (AID 171);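 also: 0% = growth of vehicle-treated control cultures of the same strain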; details: S. cerevisiae mlh1 strain growth inhibition, stronger effect = higher value
# How it was run: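 Vehicle-normalised growth inhibition of a repair- or checkpoint-altered yeast strain following compound treatment.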
# [14] = NCI Yeast Anticancer Drug Screen. Data for the mlh1 rad18 strain (AID 175); details: S. cerevisiae mlh1 rad18 strain growth inhibition, stronger effect = higher value
# How it was run: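 Vehicle-treated cultures served as the reference for growth inhibition in a yeast strain carrying DNA damage repair alterations exposed to each compound.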
# [15] = NCI Yeast Anticancer Drug Screen. Data for the rad18 strain (AID 177); details: S. cerevisiae rad18 mutant growth inhibition, stronger effect = higher value
# How it was run: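 Test articles were incubated with altered yeast defective in DNA damage repair. Results are given as inhibition of growth versus vehicle.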
# [16] = at 5.0 µM (retest, dose inferred, filed as 0.5)
# [17] = at 50.0 µM (retest, dose inferred, filed as 5.0)
compound,measurement,setting,value
O=[N+]([O-])[O][Sn]([O][Sn]([O][N+](=O)[O-])([c]1ccccc1)[c]1ccccc1)([c]1ccccc1)[c]1ccccc1,growth inhibition,[1]; at 1.2 µM,6%
same,growth inhibition,[1]; at 3.7 µM,9%
same,growth inhibition,[1]; at 11.0 µM,13%
same,growth inhibition,[1]; at 33.0 µM,32%
same,growth inhibition,[1]; at 100.0 µM,57%
same,growth inhibition,[2]; at 1.2 µM,-3%
same,growth inhibition,[2]; at 3.7 µM,-7%
same,growth inhibition,[2]; at 11.0 µM,-11%
same,growth inhibition,[2]; at 33.0 µM,-2%
same,growth inhibition,[2]; at 100.0 µM,62%
same,growth inhibition,[3]; at 1.2 µM,8%
same,growth inhibition,[3]; at 3.7 µM,-2%
same,growth inhibition,[3]; at 11.0 µM,0%
same,growth inhibition,[3]; at 33.0 µM,20%
same,growth inhibition,[3]; at 100.0 µM,99% (active)
same,growth inhibition,[4]; at 1.2 µM,8%
same,growth inhibition,[4]; at 3.7 µM,10%
same,growth inhibition,[4]; at 11.0 µM,25%
same,growth inhibition,[4]; at 33.0 µM,10%
same,growth inhibition,[4]; at 100.0 µM,94% (active)
same,growth inhibition,[5]; at 1.2 µM,16%
same,growth inhibition,[5]; at 3.7 µM,20%
same,growth inhibition,[5]; [16],25%
same,growth inhibition,[5]; at 11.0 µM,16%
same,growth inhibition,[5]; at 33.0 µM,28%
same,growth inhibition,[5]; [17],66%
same,growth inhibition,[5]; at 50.0 µM,65.2%
same,growth inhibition,[5]; at 100.0 µM,85% (active)
same,growth inhibition,[6]; at 1.2 µM,9%
same,growth inhibition,[6]; at 3.7 µM,0%
same,growth inhibition,[6]; [16],11%
same,growth inhibition,[6]; at 11.0 µM,16%
same,growth inhibition,[6]; at 33.0 µM,14%
same,growth inhibition,[6]; [17],44%
same,growth inhibition,[6]; at 50.0 µM,57.6%
same,growth inhibition,[6]; at 100.0 µM,86% (active)
same,growth inhibition,[7]; at 1.2 µM,0%
same,growth inhibition,[7]; at 3.7 µM,-8%
same,growth inhibition,[7]; at 11.0 µM,-7%
same,growth inhibition,[7]; at 33.0 µM,22%
same,growth inhibition,[7]; at 100.0 µM,94% (active)
same,growth inhibition,[8]; [16],35%
same,growth inhibition,[8]; [17],94% (active)
same,growth inhibition,[8]; at 50.0 µM,70% (active)
same,growth inhibition,[9]; at 1.2 µM,-32%
same,growth inhibition,[9]; at 3.7 µM,-48%
same,growth inhibition,[9]; at 11.0 µM,-34%
same,growth inhibition,[9]; at 33.0 µM,-30%
same,growth inhibition,[9]; at 100.0 µM,29%
same,growth inhibition,[10]; [16],3%
same,growth inhibition,[10]; [17],26%
same,growth inhibition,[10]; at 50.0 µM,30.2%
same,growth inhibition,[11]; at 1.2 µM,8%
same,growth inhibition,[11]; at 3.7 µM,-4%
same,growth inhibition,[11]; [16],23%
same,growth inhibition,[11]; at 11.0 µM,-7%
same,growth inhibition,[11]; at 33.0 µM,6%
same,growth inhibition,[11]; [17],84% (active)
same,growth inhibition,[11]; at 50.0 µM,72.5% (active)
same,growth inhibition,[11]; at 100.0 µM,62%
same,growth inhibition,[12]; at 1.2 µM,-47%
same,growth inhibition,[12]; at 3.7 µM,-47%
same,growth inhibition,[12]; at 11.0 µM,-25%
same,growth inhibition,[12]; at 33.0 µM,-26%
same,growth inhibition,[12]; at 100.0 µM,58%
same,growth inhibition,[13]; at 1.2 µM,7%
same,growth inhibition,[13]; at 3.7 µM,-3%
same,growth inhibition,[13]; at 11.0 µM,5%
same,growth inhibition,[13]; at 33.0 µM,35%
same,growth inhibition,[13]; at 100.0 µM,94% (active)
same,growth inhibition,[14]; [16],19%
same,growth inhibition,[14]; [17],67%
same,growth inhibition,[14]; at 50.0 µM,68%
same,growth inhibition,[15]; at 1.2 µM,-12%
same,growth inhibition,[15]; at 3.7 µM,-12%
same,growth inhibition,[15]; at 11.0 µM,-11%
same,growth inhibition,[15]; at 33.0 µM,5%
same,growth inhibition,[15]; at 100.0 µM,90% (active)

# — PubChem BioAssay (NCI)
